Data from PubChem BioAssay (NCATS).
Inconclusive results are not listed. Activity calls are given as the source filed them. Calls follow the shape of the dose curve; as a rule, active = well fitted inhibition curve with a large enough effect; inconclusive = small, poorly fitted or top-dose-only effect; inactive = flat fitted curve, though single readings scatter.

Tested on: HaCat
Assay: Cytotoxic Profiling of Annotated Libraries Using Quantitative High-Throughput Screening (AID 1296008); also: nearly all actives have a fitted effect of over 60% in size
Details: Five cell lines viability, CellTiter-Glo ATP luminescence, 48-72 h; max response: hits give low values
Summary of the method: (§1)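 Cytotoxicity was measured as CellTiter-Glo ATP luminescence, read after 10 min at room temperature. Compound treatment of the cells lasted 48 or 72 hr at 37 degrees Celsius in a qHTS format.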
% is scaled to controls: 0 for no effect and ±100 for the full control effect; potency is read from the fitted curve at half-maximal effect.

| Compound | max response | Potency |
| --- | --- | --- |
| O=C(Nc1ccc2[nH]c(=O)oc2c1)C(=O)N1CCC(Cc2ccc(F)cc2)CC1 | 4.96% (inactive) | – |
| Cc1ccc(F)cc1S(=O)(=O)N[C@@H]1CCN(Cc2ccc(OC(C)C)cc2)C1 | -5.2% (inactive) | – |
| C#CCNCc1cc2cc(OCc3ccccc3)ccc2[nH]1 | -12.3% (inactive) | – |
| C[C@@H](c1ccc2nccn2c1)n1nnc2ncc(-c3cnn(C)c3)nc21 | -13% (inactive) | – |
| C=C1C(=O)OC2CC(C)=C(C(C)CCCOC(C)=O)C(OC(=O)CC(C)CC)C12 (stereo unspecified) | -2.4% (inactive) | – |
| CN(C)CCC(CSc1ccccc1)Nc1ccc(S(=O)(=O)NC(=O)c2ccc(N3CCN(Cc4ccccc4-c4ccc(Cl)cc4)CC3)cc2)cc1[N+](=O)[O-] (stereo unspecified) | – | 23.1 µM (active) |
| C=CC(=O)Nc1cc(-n2c(=O)ccc3cnc4ccc(-c5ccc(NS(C)(=O)=O)cc5)cc4c32)ccc1C | -9.43% (inactive) | – |
| O=C(Nc1ccc(-n2nc(C(F)(F)F)cc2C(F)(F)F)cc1)c1ccncc1F | 3.3% (inactive) | – |
| O=C(N[C@@H]1CCCc2c1cnn2-c1ccc(F)cc1F)c1ccccn1 | -21.6% (inactive) | – |
| CS/C=C/C(=O)O[C@@H]1CCC2=CC(=O)C(=C(C)C)C[C@]2(C)[C@H]1C | -6.05% (inactive) | – |
| C=CC(=O)N1CCC(Oc2cc3c(Nc4ccc(Cl)c(Cl)c4F)ncnc3cc2OC)CC1 | -116% (inactive) | – |
| CC(=O)OC1CCC2(C)C(CCC3(C)C2CC=C2C4C(C)C(C)CCC4(C)CCC23C)C1(C)C(=O)O (stereo unspecified) | 3.45% (inactive) | – |
| CCOC(=O)N1CCC(CN(Cc2ccc(Cl)cc2)Cc2ccc([N+](=O)[O-])s2)C1 (stereo unspecified) | -2.73% (inactive) | – |
| Cc1cc(-c2cc(OC(=O)c3ccccc3)ccc2Cl)cc2nnc(Nc3ccc(OCCN4CCCC4)cc3)nc12 | 3.59% (inactive) | – |
| CC12CCC(OC3OC(CO)C(O)C(O)C3OC3OC(CO)C(O)C(O)C3O)CC1CCC1C2CCC2(C)/C(=C3/COC(=O)C3)CCC12O (stereo unspecified) | -19.3% (inactive) | – |

Tested on: KB-3-1
Assay: as above
Details: Five cell lines viability, CellTiter-Glo ATP luminescence, 48-72 h; max response: hits give low values
Summary of the method: as §1

| Compound | max response | Potency |
| --- | --- | --- |
| O=P(O)(O)OC(CO)CO | 1.53% (inactive) | – |
| NCCC[C@H](N)C(=O)O | -6.2% (inactive) | – |
| C/C=C(/CC[C@@H](C)[C@H]1CC[C@H]2C3=CC[C@H]4[C@H](C)[C@@H](O)CC[C@]4(C)[C@H]3CC[C@]12C)C(C)C | -22.1% (inactive) | – |
| CCCN(CC)C(CC)C(=O)Nc1c(C)cccc1C (stereo unspecified) | -6.86% (inactive) | – |
| O=C1O[C@H]2[C@H](O)[C@@H]1OC(O)[C@H]2O (stereo partly specified) | -7.29% (inactive) | – |
| CC(CC(c1ccccc1)c1ccccc1)NC(C)(C)C (stereo unspecified) | -0.893% (inactive) | – |
| O=C(CCCN1CCC(n2c(=S)[nH]c3ccccc32)CC1)c1ccc(F)cc1 | 8.28% (inactive) | – |
| O=C[C@H](O)[C@@H](O)[C@H](O[C@H]1O[C@H](CO)[C@@H](O[C@H]2O[C@H](CO)[C@@H](O)[C@H](O)[C@H]2O)[C@H](O)[C@H]1O)[C@H](O)CO | -9.17% (inactive) | – |
| CNC[C@@H]1CC[C@@H](N)[C@@H](O[C@H]2[C@H](O)[C@@H](O[C@H]3OC[C@](C)(O)[C@H](NC)[C@H]3O)[C@H](N)C[C@@H]2N)O1 | -26.6% (inactive) | – |
| CCC(C)[C@H]1O[C@]2(C=C[C@@H]1C)C[C@@H]1C[C@@H](C/C=C(\C)[C@@H](O[C@H]3C[C@H](OC)[C@@H](O[C@H]4C[C@H](OC)[C@H](NC(C)=O)[C@H](C)O4)[C@H](C)O3)[C@@H](C)/C=C/C=C3\CO[C@@H]4[C@H](O)C(C)=C[C@@H](C(=O)O1)[C@]34O)O2 (stereo partly specified) | – | 9.2 µM (active) |
| C/C(=C(\CCOC(=O)c1ccccc1)SS/C(CCOC(=O)c1ccccc1)=C(/C)N(C=O)Cc1cnc(C)nc1N)N(C=O)Cc1cnc(C)nc1N | -12.4% (inactive) | – |
| CCCC1([C@H](O)C/C=C/[C@H]2[C@H](O)CC(=O)[C@@H]2CCCCCCC(=O)OC)CCC1 | -18.2% (inactive) | – |
| Nc1ncnc(Nc2ccc(Cl)cc2)n1 | -7.22% (inactive) | – |
| CCCC(CCC)C(N)=O | -11% (inactive) | – |
| O=C(c1ccccc1)c1c(O)cc(O)cc1O[C@@H]1O[C@H](CO)[C@@H](O)[C@H](O)[C@H]1O | 2.63% (inactive) | – |
| CC(=O)OC[C@H]1O[C@@H](O[C@H]2[C@H](O)[C@@H](OC(=O)c3ccccc3C(=O)O)[C@H](O)O[C@@H]2COC(C)=O)[C@H](O)[C@@H](OC(=O)c2ccccc2C(=O)O)[C@@H]1O | -12.2% (inactive) | – |
